The record followed here is PMC7862700, “An all-to-all approach to the identification of sequence-specific readers for epigenetic DNA modifications on cytosine”.

Assay in all cases: DAPPL (digital affinity profiling via proximity ligation, sequencing); 10 mM Tris-HCl pH 7.5, 50 mM NaCl, 1 mM DTT, 4% glycerol, room temperature, 30 min; GST-TFs on glutathione beads, 16-mer random dsDNA library, 0.1% formaldehyde crosslink after washing; high values mean tight binding
Holding throughout (conditions): protein: recombinant; tags: N-terminal GST; dsDNA, one strand shown

Assay [1] concerns the target T1, FLI1 (Homo sapiens, UniProt Q01543 1-452).
T1 sequence: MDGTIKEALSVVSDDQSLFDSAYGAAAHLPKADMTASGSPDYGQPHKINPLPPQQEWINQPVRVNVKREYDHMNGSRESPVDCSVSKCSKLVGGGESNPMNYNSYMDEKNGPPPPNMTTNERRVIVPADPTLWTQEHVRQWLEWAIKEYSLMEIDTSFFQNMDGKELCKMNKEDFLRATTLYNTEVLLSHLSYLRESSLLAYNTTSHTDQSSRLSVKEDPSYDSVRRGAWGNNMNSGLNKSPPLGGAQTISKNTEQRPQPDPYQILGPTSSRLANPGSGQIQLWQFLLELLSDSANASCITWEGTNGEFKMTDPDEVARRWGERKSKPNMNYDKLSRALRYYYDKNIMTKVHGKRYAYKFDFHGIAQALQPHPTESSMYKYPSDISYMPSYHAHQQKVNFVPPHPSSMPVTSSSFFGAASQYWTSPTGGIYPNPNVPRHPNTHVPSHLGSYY
In a few lines:
(§1)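 Sequencing on an Illumina NextSeq500 followed washing, crosslinking with 0.1% formaldehyde, proximity ligation (BsaI/T4 ligase, 1 h, 37 °C) and PCR amplification of pools that had been incubated for 30 min at room temperature with 200 nmole of a random double-stranded 16-mer DNA library in Tris/NaCl/DTT/glycerol buffer. Each pool held DNA-barcoded human transcription factors, expressed in yeast as GST fusions and captured on glutathione beads, plus a tag-only sample. Binding signal is a hexamer's read frequency for a factor divided by its frequency in the tag-only sample.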

The target in assay [2] is T2, ELK1 (Homo sapiens, UniProt P19419 1-428).
T2 sequence: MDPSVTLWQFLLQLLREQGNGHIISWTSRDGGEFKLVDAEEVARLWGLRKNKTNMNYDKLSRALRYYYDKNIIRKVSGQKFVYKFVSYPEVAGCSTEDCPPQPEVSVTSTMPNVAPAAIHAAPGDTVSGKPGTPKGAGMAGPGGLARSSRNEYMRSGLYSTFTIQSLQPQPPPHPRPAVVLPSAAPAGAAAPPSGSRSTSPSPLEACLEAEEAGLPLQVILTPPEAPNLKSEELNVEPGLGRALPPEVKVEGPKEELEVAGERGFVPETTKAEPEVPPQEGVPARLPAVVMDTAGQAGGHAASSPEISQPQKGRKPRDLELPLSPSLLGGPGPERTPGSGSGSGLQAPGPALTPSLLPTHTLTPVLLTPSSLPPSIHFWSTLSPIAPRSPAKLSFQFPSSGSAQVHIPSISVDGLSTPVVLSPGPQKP
The method, boiled down:
as §1

Assay [3] concerns the target T3, GABPA (Homo sapiens, UniProt Q06546 1-454).
T3 sequence: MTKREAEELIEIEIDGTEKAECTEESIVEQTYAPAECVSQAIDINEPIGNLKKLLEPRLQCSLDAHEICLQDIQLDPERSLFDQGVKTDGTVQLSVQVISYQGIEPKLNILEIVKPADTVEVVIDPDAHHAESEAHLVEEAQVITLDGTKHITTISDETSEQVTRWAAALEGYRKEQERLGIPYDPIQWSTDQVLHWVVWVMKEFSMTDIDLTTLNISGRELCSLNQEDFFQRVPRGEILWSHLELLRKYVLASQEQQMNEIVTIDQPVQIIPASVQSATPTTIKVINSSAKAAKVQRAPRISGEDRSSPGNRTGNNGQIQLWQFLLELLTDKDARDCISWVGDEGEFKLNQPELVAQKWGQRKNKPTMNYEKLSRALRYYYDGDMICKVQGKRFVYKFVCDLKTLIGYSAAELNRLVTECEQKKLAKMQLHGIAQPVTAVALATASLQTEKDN
The method, boiled down: as §1

For assay [4], the target named is T4, ERG (Homo sapiens, UniProt P11308 1-479).
T4 sequence: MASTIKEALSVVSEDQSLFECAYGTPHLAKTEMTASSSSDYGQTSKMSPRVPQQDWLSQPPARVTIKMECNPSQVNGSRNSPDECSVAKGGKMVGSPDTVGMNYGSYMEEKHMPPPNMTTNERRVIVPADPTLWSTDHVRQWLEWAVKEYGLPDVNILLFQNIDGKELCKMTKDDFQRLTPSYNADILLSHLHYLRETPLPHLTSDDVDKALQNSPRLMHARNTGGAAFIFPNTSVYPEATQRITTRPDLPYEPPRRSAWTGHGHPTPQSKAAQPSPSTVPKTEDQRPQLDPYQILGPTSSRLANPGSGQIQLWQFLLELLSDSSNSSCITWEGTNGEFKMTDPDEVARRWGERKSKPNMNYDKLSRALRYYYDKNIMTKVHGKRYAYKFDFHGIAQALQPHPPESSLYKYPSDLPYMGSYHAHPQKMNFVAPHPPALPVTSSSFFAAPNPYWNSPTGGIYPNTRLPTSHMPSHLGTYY
In a few lines: as §1

The target in assay [5] is ELF1 (Homo sapiens, UniProt P32519 1-619). The method, boiled down: as §1
The target of assay [6] is T5, EHF (Homo sapiens, UniProt Q9NZC4 1-300).
T5 sequence: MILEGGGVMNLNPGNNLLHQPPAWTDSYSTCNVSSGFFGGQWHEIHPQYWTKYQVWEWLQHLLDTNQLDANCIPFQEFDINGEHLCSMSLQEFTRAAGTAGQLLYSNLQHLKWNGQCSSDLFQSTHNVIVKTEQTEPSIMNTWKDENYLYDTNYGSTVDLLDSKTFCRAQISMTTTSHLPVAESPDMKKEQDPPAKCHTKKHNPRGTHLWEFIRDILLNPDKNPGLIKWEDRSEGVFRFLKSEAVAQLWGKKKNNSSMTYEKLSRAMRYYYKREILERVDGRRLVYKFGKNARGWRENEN
In a few lines:
as §1

Assay [7] has as its target SPI1 (Homo sapiens, UniProt P17947 1-270). In a few lines:
as §1

Assay [8] has as its target SPIB (Homo sapiens, UniProt Q01892 1-262). In a few lines:
as §1

Assay [9] addresses T6, ELK3 (Homo sapiens, UniProt P41970 1-407).
T6 sequence: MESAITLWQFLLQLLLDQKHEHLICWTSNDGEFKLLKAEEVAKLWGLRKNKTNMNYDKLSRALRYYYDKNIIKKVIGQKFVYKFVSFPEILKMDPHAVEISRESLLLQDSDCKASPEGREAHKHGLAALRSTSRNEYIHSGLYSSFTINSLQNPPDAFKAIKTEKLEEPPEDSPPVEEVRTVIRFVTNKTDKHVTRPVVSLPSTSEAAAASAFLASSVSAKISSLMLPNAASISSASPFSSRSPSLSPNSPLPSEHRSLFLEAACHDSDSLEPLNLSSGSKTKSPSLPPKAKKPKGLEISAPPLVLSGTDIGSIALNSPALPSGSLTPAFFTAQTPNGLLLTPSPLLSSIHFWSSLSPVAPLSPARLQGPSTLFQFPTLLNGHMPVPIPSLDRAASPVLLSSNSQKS
In a few lines:
as §1

Assay [10] addresses T7, FEV (Homo sapiens, UniProt Q99581 1-238).
T7 sequence: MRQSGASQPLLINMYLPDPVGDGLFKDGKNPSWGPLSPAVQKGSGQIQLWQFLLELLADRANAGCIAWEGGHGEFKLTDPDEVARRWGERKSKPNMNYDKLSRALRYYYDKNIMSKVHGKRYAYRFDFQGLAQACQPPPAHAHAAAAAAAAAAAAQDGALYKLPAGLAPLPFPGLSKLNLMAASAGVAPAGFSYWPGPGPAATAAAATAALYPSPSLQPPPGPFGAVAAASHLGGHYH
The method, boiled down: as §1

The target of assay [11] is ETV5 (Homo sapiens, UniProt P41161 1-510). The method, boiled down: as §1
For assay [12], the target named is T8, SPIC (Homo sapiens, UniProt Q8N5J4 1-248).
T8 sequence: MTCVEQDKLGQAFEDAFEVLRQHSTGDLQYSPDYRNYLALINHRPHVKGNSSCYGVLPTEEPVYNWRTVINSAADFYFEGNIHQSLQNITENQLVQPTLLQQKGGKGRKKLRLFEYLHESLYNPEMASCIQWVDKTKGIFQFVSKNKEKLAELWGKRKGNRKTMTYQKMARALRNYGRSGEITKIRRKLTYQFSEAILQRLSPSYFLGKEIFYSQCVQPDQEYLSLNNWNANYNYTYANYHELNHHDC
In a few lines: as §1

Assay [13] concerns the target ELF4 (Homo sapiens, UniProt Q99607 1-663). In a few lines: as §1
Assay [14] addresses ETV1 (Homo sapiens, UniProt P50549 1-477). In a few lines:
as §1

The target of assay [15] is T9, ERF (Homo sapiens, UniProt P50548 1-548).
T9 sequence: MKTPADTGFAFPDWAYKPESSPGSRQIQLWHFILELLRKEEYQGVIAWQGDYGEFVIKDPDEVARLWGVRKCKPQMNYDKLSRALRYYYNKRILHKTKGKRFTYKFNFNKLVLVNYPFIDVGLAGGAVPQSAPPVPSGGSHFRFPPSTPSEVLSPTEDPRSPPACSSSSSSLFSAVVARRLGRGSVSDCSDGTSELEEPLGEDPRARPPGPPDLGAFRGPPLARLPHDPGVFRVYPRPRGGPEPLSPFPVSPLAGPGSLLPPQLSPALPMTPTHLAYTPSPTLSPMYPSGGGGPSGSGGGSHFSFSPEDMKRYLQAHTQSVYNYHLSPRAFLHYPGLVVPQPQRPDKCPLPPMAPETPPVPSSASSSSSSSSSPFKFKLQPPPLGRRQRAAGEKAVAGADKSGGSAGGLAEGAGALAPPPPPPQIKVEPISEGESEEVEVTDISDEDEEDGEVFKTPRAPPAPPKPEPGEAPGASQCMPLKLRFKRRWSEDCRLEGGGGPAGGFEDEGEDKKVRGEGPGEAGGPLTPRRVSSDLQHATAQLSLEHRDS
In a few lines: as §1

Assay [16] addresses T10, ETV3L (Homo sapiens, UniProt Q6ZN32 1-361).
T10 sequence: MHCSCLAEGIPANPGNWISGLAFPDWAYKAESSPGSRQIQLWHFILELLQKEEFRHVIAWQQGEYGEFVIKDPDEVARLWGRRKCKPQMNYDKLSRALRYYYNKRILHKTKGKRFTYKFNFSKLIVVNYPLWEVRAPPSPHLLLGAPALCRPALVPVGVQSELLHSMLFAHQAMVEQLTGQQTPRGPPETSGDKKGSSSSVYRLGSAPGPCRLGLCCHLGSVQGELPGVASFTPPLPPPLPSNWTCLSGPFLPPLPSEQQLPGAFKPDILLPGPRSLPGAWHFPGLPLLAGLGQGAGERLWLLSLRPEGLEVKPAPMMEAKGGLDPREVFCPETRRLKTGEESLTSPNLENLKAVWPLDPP
In a few lines:
as §1

The target of assay [17] is T11, ETS2 (Homo sapiens, UniProt P15036 1-469).
T11 sequence: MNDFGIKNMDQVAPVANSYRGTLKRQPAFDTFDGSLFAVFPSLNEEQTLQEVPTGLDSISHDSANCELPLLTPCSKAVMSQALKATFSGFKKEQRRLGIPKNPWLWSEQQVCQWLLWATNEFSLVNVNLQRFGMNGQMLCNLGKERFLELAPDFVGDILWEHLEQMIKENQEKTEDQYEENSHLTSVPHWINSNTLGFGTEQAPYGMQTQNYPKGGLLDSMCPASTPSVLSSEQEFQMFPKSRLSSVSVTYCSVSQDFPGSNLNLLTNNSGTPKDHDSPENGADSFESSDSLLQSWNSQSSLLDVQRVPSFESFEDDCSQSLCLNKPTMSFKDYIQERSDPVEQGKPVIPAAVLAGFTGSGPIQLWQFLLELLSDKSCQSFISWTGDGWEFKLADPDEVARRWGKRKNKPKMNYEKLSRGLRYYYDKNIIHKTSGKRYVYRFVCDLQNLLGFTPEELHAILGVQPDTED
In a few lines: as §1

In assay [18] the target is T12, ELF5 (Homo sapiens, UniProt Q9UKW6-2 1-255).
T12 sequence: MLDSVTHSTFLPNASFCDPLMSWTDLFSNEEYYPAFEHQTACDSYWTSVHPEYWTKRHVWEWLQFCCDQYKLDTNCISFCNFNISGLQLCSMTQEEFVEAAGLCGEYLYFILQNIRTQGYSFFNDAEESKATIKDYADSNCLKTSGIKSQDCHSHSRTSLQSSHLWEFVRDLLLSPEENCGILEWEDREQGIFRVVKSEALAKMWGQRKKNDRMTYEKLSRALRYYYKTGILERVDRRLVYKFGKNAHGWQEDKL
The method, boiled down:
as §1

Assay [19] deals with T13, ETV3 (Homo sapiens, UniProt P41162-2 1-143).
T13 sequence: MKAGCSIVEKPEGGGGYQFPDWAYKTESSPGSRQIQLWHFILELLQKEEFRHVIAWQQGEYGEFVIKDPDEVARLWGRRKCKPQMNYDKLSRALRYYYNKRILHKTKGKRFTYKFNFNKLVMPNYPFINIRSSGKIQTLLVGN
The method, boiled down: as §1

In assay [20] the target is ETV6 (Homo sapiens, UniProt P41212 1-452). The method, boiled down:
as §1

Sequence of ELF4 (Q99607 whole entry): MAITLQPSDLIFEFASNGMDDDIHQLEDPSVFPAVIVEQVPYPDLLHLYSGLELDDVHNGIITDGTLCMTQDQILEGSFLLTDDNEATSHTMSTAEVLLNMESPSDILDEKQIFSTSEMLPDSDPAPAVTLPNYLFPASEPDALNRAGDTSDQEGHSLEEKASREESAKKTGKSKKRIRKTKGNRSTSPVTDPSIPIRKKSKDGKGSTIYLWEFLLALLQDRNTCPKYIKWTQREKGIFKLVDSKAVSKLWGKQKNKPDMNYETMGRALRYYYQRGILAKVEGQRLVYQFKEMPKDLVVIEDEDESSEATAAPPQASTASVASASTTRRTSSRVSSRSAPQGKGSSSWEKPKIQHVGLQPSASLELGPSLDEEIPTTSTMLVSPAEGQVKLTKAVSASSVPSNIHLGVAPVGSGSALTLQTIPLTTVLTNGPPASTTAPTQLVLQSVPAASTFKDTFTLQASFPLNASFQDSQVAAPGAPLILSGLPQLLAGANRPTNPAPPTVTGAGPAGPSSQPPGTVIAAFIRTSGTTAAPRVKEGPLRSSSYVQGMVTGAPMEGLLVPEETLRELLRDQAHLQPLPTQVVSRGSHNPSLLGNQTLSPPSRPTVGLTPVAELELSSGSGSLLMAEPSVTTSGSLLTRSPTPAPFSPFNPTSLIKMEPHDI
Sequence of SPIB (Q01892 whole entry): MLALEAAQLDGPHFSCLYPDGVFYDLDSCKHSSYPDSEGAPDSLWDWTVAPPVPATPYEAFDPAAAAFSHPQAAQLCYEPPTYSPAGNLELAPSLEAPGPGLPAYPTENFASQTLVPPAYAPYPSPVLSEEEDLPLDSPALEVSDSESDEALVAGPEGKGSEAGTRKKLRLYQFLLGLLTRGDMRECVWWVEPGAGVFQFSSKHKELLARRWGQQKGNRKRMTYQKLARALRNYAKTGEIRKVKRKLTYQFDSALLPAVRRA
Sequence of ETV5 (P41161 whole entry): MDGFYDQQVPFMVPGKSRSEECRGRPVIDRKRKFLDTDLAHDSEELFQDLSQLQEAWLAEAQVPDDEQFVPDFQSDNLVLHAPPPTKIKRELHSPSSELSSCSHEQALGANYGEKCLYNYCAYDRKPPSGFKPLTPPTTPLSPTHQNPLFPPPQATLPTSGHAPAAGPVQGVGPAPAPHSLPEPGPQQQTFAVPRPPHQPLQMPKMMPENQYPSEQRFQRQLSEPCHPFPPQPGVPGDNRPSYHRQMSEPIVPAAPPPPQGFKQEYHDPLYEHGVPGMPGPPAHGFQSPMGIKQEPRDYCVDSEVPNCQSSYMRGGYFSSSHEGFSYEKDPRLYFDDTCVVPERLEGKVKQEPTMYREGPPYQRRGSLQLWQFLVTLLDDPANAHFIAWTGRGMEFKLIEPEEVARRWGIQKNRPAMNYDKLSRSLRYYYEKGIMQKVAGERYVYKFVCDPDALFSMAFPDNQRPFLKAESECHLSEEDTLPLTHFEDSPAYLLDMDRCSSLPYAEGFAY
Sequence of ELF1 (P32519 whole entry): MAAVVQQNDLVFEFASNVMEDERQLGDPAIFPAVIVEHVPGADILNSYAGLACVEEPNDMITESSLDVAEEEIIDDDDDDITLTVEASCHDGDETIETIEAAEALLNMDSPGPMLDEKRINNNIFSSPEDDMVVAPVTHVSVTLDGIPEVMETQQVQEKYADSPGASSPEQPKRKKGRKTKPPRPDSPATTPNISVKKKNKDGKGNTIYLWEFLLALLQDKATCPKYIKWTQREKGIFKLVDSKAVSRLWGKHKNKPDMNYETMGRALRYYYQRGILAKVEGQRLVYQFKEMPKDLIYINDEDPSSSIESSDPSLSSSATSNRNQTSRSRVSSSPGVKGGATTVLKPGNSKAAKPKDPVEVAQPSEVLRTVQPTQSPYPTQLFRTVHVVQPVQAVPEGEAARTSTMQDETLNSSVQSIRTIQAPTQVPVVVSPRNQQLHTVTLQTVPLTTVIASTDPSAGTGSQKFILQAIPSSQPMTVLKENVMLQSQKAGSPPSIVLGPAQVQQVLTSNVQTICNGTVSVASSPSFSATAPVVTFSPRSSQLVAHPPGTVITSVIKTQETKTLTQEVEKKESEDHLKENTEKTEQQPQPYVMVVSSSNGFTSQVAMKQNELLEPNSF
Sequence of ETV1 (P50549 whole entry): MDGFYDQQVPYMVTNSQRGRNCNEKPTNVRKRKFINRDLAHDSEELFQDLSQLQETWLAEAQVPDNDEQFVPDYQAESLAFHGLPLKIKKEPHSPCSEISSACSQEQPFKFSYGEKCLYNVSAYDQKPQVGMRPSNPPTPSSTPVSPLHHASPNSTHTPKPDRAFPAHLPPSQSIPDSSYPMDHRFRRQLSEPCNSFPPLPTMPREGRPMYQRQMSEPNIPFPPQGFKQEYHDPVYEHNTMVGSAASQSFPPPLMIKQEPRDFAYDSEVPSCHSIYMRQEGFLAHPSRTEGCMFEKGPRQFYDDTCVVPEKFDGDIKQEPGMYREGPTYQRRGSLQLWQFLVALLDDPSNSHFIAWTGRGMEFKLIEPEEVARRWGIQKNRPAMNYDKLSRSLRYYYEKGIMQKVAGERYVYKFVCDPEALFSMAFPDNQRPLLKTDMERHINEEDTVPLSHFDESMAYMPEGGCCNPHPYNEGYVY
Sequence of ETV6 (P41212 whole entry): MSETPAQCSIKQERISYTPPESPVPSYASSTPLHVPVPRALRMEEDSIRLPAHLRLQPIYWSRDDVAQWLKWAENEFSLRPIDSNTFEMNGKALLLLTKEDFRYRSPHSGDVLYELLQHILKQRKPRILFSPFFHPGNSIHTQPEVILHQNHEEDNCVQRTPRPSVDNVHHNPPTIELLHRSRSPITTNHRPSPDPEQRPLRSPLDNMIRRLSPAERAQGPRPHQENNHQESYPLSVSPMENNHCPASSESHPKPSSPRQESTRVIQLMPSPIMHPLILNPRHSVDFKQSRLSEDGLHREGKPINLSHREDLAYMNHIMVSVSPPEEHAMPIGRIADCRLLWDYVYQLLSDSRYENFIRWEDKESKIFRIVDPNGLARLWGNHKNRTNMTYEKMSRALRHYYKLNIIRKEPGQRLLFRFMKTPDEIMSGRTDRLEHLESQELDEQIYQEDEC

As to GTCCCA, the binding signal in assay [1] is 1.03 fold enrichment (6-mer frequency, TF over GST control); in assay [2], 1.14 fold enrichment (6-mer frequency, TF over GST control); in assay [3], 1.11 fold enrichment (6-mer frequency, TF over GST control); in assay [4], 1.17 fold enrichment (6-mer frequency, TF over GST control); in [5] it was 1.14 fold enrichment (6-mer frequency, TF over GST control); in assay [6], 1.1 fold enrichment (6-mer frequency, TF over GST control). Also, the binding signal in [7] is 1.13 fold enrichment (6-mer frequency, TF over GST control); in assay [8], 1.06 fold enrichment (6-mer frequency, TF over GST control); in assay [9], 1.18 fold enrichment (6-mer frequency, TF over GST control); in assay [10], 1.12 fold enrichment (6-mer frequency, TF over GST control); in assay [11], 1.05 fold enrichment (6-mer frequency, TF over GST control); in [12], 1.12 fold enrichment (6-mer frequency, TF over GST control). The binding signal is 1.13 fold enrichment (6-mer frequency, TF over GST control) in assay [13]; 1.14 fold enrichment (6-mer frequency, TF over GST control) in assay [14]; 1.12 fold enrichment (6-mer frequency, TF over GST control) in [15]; 1.13 fold enrichment (6-mer frequency, TF over GST control) in assay [16]; 1.05 fold enrichment (6-mer frequency, TF over GST control) in [17]; 1.12 fold enrichment (6-mer frequency, TF over GST control) in assay [18]. The binding signal is 1.07 fold enrichment (6-mer frequency, TF over GST control) in assay [19] and 1.03 fold enrichment (6-mer frequency, TF over GST control) in assay [20].
